Experimental findings from PubChem BioAssay AID1835 (Johns Hopkins Ion Channel Center, 2009) are described below.

The structures appear in SMILES notation. Out of some 2,400 compounds screened, about 750 (31%) were called active.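 How the source made its calls: active means median signal gain over dofetilide-blocked control wells reaching their mean plus 3 SD, so readout 1 at least 0; inactive means the rest.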 Some of the results follow.

Voltage-gated inwardly rectifying potassium channel KCNH2 (Homo sapiens), sequence (Q12809 whole entry, looked up): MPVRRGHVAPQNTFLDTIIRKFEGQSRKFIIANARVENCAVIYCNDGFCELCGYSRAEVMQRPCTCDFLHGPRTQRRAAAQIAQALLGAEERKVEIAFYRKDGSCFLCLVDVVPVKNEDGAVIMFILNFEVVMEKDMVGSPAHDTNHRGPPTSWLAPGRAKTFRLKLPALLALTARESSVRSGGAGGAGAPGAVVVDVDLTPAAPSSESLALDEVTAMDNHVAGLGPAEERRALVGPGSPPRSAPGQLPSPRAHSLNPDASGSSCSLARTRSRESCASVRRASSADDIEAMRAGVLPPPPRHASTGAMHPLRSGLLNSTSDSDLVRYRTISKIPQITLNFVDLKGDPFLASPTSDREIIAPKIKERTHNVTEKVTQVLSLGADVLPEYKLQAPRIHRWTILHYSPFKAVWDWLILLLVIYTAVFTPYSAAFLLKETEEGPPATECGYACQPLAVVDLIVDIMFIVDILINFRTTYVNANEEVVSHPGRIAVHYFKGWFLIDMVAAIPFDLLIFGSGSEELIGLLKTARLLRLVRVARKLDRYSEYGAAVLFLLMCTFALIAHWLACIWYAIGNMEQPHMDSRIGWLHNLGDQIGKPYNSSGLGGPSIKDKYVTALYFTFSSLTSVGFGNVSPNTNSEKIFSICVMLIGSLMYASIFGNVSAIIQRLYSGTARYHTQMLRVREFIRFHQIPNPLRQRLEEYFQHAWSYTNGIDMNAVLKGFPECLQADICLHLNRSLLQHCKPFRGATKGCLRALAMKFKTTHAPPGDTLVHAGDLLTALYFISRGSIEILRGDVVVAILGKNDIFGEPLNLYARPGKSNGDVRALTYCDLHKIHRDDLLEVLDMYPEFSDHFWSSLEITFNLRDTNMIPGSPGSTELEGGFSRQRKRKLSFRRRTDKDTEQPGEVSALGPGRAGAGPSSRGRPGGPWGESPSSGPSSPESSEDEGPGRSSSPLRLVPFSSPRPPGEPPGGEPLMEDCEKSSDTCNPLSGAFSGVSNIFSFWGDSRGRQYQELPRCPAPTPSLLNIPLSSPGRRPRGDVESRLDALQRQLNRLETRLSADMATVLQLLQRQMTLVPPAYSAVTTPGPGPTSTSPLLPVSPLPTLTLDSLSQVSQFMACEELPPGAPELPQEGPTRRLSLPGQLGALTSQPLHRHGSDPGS

The test has as its target Voltage-gated inwardly rectifying potassium channel KCNH2 (Homo sapiens) (UniProt Q12809). As to the kind of experiment: hERG protection against dofetilide inhibition, confirmation, cell-based, thallium flux, duplicate retest, dofetilide IC70 (AID 1835). As to conditions: hERG cell line, FluxOR thallium flux, dofetilide-blocked; at 10 µM; hits give high values. On the technique in general: Block of hERG is tested as a sign of cardiac risk.
For the compound `Cc1cc(C)n(-c2nc3sc4c(c3c(=O)[nH]2)CCCC4)n1`, the activity increase over dofetilide control, less the hit threshold is -10% (inactive).
For the compound `Cc1ccc(-n2ncc3c2CCCC3NC(=O)c2csnn2)cc1C` (configuration not stated), the activity increase over dofetilide control, less the hit threshold was 21% (active).
Then `COc1ccccc1NC(=O)C1CCCN1C(=O)Nc1ccc(F)cc1` (configuration not stated), with -14% (inactive); and `C=CCSC1=C(C#N)C(c2ccccc2)CC(=O)N1` (configuration not stated), with -15% (inactive).
Then `O=C(O)c1cc(N/N=C/c2ccc(-c3ccccc3)cc2)ccc1Cl`, with -16% (inactive).
As to `COc1cc(S(=O)(=O)Nc2c(C)cc(C)cc2C)ccc1Cl`, the activity increase over dofetilide control, less the hit threshold is -10% (inactive).
Consider `C/C(Cl)=C\Cn1c(O)c(N=NC(N)=S)c2cc(Br)ccc21`, for which the activity increase over dofetilide control, less the hit threshold is 49% (active).
Then `S=c1[nH]nc(Cc2ccc(Br)cc2)n1/N=C/c1ccc(Cl)cc1`, with -5% (inactive); and `COc1cccc(NC(=O)c2nn(-c3ccc(OC)cc3OC)c(=O)c3ccccc23)c1`, with -8% (inactive).
`CC1=NN(c2nc(-c3ccccc3)cs2)C(=O)C1N=Nc1ccccc1` (configuration not stated): the activity increase over dofetilide control, less the hit threshold is -31% (inactive).
Then `Cc1ccsc1CN(C(=O)c1ccc([N+](=O)[O-])cc1)C1CCS(=O)(=O)C1` (configuration not stated), with -5% (inactive); and `Cc1ccc(C(=O)NNc2cc(N3CCCC3)nc(N3CCCC3)n2)cc1`, with -6% (inactive).
Then `CCOC(=O)c1c(C)[nH]c(=S)c(C#N)c1-c1ccc(Cl)cc1`, with -5% (inactive).
Then `CN(C(=O)CSc1ncnc2sc(-c3ccccc3)cc12)C1CCS(=O)(=O)C1` (configuration not stated), with 82% (active); and `Oc1c(N=NC(=S)Nc2ccccc2F)c2ccccc2n1Cc1ccccc1F`, with 19% (active).
For `Fc1ccccc1N1CCN(c2cnc3ccccc3n2)CC1`, the activity increase over dofetilide control, less the hit threshold was -9% (inactive).
Then `O=C(Cn1c(=O)oc2ccccc21)Nc1ccc(F)c(F)c1`, with -29% (inactive); and `Cc1nn(CCC#N)c2nc(-c3ccccc3)cc(C(F)(F)F)c12`, with -11% (inactive).
Take `Cc1cccc(NC(=O)CCNC(=O)c2ccco2)c1C`: the activity increase over dofetilide control, less the hit threshold is -13% (inactive).
Turning to `Cc1ccc2c(Cl)cc(Cl)c(OCC(=O)NC3CCS(=O)(=O)C3)c2n1` (configuration not stated), the activity increase over dofetilide control, less the hit threshold is -15% (inactive).
On to `CCOC(=O)C(=CNc1cc(C)nn1C(C)(C)C)C(=O)OCC`, for which the activity increase over dofetilide control, less the hit threshold was 2% (active).
Regarding `Cc1ccc(C(=O)CC(=O)c2cc(Cl)ccc2O)cc1`, the activity increase over dofetilide control, less the hit threshold was 8% (active).
Then `C/C(N)=C(/C#N)C(=O)COC(=O)C1CCC(C(C)(C)C)CC1` (configuration not stated), with -7% (inactive); and `Cc1cccc(N2C(=O)C(O)=C(C(=O)c3cccs3)C2c2cccc(Oc3ccccc3)c2)n1` (configuration not stated), with -12% (inactive); and `CN(C)C(=O)c1cc(C(=O)c2ccc(Cl)cc2Cl)c[nH]1`, with -4% (inactive).
On to `Brc1ccc(Nc2nc(-c3cccnc3)cs2)cc1`, for which the activity increase over dofetilide control, less the hit threshold is -12% (inactive).
Then `Cc1ccc(NS(=O)(=O)c2cn(C)c(=O)n(C)c2=O)c(C)c1`, with 0% (active).
Then `CC(C)NC(=S)N/N=C/c1ccc(C(C)(C)C)cc1`, with -13% (inactive); and `CC(=O)c1cccc(NC(=O)NCc2cccs2)c1`, with -23% (inactive); and `Cc1ccc2[nH]cc(CCNC(=O)/C=C/c3ccco3)c2c1`, with -14% (inactive).
As to `O=C(C1CCN(S(=O)(=O)c2cc(Cl)ccc2Cl)CC1)N1CCOCC1`, the activity increase over dofetilide control, less the hit threshold is -16% (inactive).
Then `Cc1ccc2cc(CN(CCCN(C)C)C(=S)NCc3ccccc3)c(=O)[nH]c2c1C`, with -19% (inactive); and `COc1ccc(-c2oc3ccccc3c(=O)c2OC(C)=O)cc1`, with 7% (active).
Then `COc1cccc(C(=O)CC(=O)C(=O)Nc2ccc(C)cc2Cl)c1`, with 50% (active); and `CC(C)c1ccc(/C=N/n2c(COc3ccccc3)n[nH]c2=S)cc1`, with 3% (active).
For the compound `O=C(NC(=S)Nc1nc(-c2ccc([N+](=O)[O-])cc2)cs1)c1ccco1`, the activity increase over dofetilide control, less the hit threshold was 16% (active).
Then `CC(=O)c1sc(-c2ccc(F)cc2)cc1NS(=O)(=O)c1ccc(C)cc1`, with -14% (inactive); and `CSc1ccc(/C=N/NC(=O)c2cccs2)cc1`, with -17% (inactive).
For `N=C1S/C(=C\c2ccco2)C(=O)N1c1nccs1`, the activity increase over dofetilide control, less the hit threshold is -24% (inactive).
Regarding `Cc1ccc(C2C(C#N)=C(N)OC3=C2C(=O)CC(C)(C)C3)s1` (configuration not stated), the activity increase over dofetilide control, less the hit threshold was -4% (inactive).
Then `O=C(NC(=S)NCCC1=CCCCC1)c1ccc(Br)o1`, with 27% (active); and `Cc1oc(-c2cccs2)nc1CN1CCC(C(=O)N2CCCC2)CC1`, with -11% (inactive).
Then `O=C(NC(=S)Nc1cccnc1)c1cc2ccccc2o1`, with 21% (active); and `Cn1c(O)c(N=NC(=S)Nc2ccccc2F)c2cc(S(=O)(=O)N3CCOCC3)ccc21`, with -22% (inactive).
Turning to `COc1ccc(-c2cc(=O)oc3cc(OCC(C)=O)ccc23)cc1`, the activity increase over dofetilide control, less the hit threshold is -27% (inactive).
For `CC(C)CC(=O)Nc1ccc2c3c(cccc13)CC2`, the activity increase over dofetilide control, less the hit threshold was -3% (inactive).
On to `COC(=O)C(C)Sc1nnc(Cc2cc(=O)[nH]c(=O)[nH]2)n1-c1cccc(OC)c1` (configuration not stated), for which the activity increase over dofetilide control, less the hit threshold was -17% (inactive).
As to `Cc1cc(S(=O)(=O)Nc2ccc(C(=O)N3CCN(C(=O)c4ccco4)CC3)cc2)ccc1F`, the activity increase over dofetilide control, less the hit threshold was -13% (inactive).
Then `CCN(CC)C(=S)NC(=O)c1ccc(F)cc1`, with -9% (inactive); and `C/C(CCC12CC3CC(CC(C3)C1)C2)=N\NC(N)=S`, with 0% (inactive).
Then `O=C(c1ccccc1)N1CCc2ccccc21`, with -6% (inactive); and `CSc1nc(=S)cc(C)[nH]1`, with 5% (active).
For `CCN(CC)C(=O)CN1C(=O)C2CC=C(Cl)CC2C1=O` (configuration not stated), the activity increase over dofetilide control, less the hit threshold is -15% (inactive).
Then `COc1ccccc1C(=O)NCc1ccc2c(c1)OCO2`, with -10% (inactive); and `O=C(OCc1ccc([N+](=O)[O-])cc1)c1cc2ccccc2oc1=O`, with -25% (inactive); and `CCCn1c(=S)[nH]c2sc3c(c2c1=O)CCCC3`, with 76% (active).
`CC(C)Oc1cc(S(=O)(=O)N2CCCCC2)ccc1N`: the activity increase over dofetilide control, less the hit threshold is -18% (inactive).
Regarding `CCOc1ccc(NC(=O)CSc2nc3nc(C)cc(C)n3n2)cc1`, the activity increase over dofetilide control, less the hit threshold is -8% (inactive).
Regarding `CC1CC(OCC(O)C[N+]2(C)CCOCC2)CC(C)(C)C1` (configuration not stated), the activity increase over dofetilide control, less the hit threshold is -13% (inactive).
For `CN1N=C(C(=O)N2CCc3c([nH]c4ccccc34)C2c2c(F)cccc2Cl)CCC1=O` (configuration not stated), the activity increase over dofetilide control, less the hit threshold is -13% (inactive).
Then `CCCCCOCC1CC(C/C(C)=N/Nc2nc(-c3ccccc3)cs2)C(=O)O1` (configuration not stated), with -5% (inactive); and `O=C(NC(=S)Nc1ccccc1N1CCCC1)c1ccco1`, with 4% (active).
`CCOc1nc(-c2ccccc2)ccc1-c1noc(COC)n1`: the activity increase over dofetilide control, less the hit threshold was -7% (inactive).
Then `Cc1cc(OCC(=O)Nc2cc(S(=O)(=O)N3CCOCC3)ccc2N2CCCC2)ccc1C(C)C`, with -7% (inactive); and `CCOCCOCN(C#N)c1nc(OC)nc(N(C)C)n1`, with -22% (inactive).
Then `Oc1c(Cl)cc(CN2CCCCC2)c2cccnc12`, with -6% (inactive).
Then `c1ccc(Cn2ncc3c(N4CCN(C(c5ccccc5)c5ccccc5)CC4)ncnc32)cc1`, with -7% (inactive); and `Cc1onc(-c2ccccc2)c1C(=O)NC(=S)Nc1sc2c(c1C#N)CCCC2`, with -3% (inactive).
Consider `S=c1nc(Cc2ccc(Cl)cc2)[nH]c2ccccc12`, for which the activity increase over dofetilide control, less the hit threshold was 90% (active).
As for `CCC1(C)Cc2c(sc3[nH]c(=S)n(Cc4ccccc4)c(=O)c23)CO1` (configuration not stated), the activity increase over dofetilide control, less the hit threshold was 30% (active).
Then `CC(C)N1CC(C(=O)Nc2ccc(Cl)c(Cl)c2)CC1=O` (configuration not stated), with -8% (inactive); and `CCN(CC)C(=O)CN1C(=O)c2cccc3cccc(c23)C1=O`, with -15% (inactive); and `Cc1nc(NC(=S)NC(=O)COc2ccc(Cl)cc2)ccc1Br`, with 0% (inactive).
For `C/C(=N\Nc1nc2ccccc2s1)c1cccs1`, the activity increase over dofetilide control, less the hit threshold was -8% (inactive).
Then `CC(=O)c1ccc(S(=O)(=O)NCc2ccc(C(=O)N(C)CC(=O)Nc3cccc(F)c3)cc2)cc1`, with 2% (active); and `CC(=O)NCCC(=O)N(C)CC1CCN(CCc2cccc(C(F)(F)F)c2)CC1`, with -6% (inactive); and `Oc1ccc(Br)cc1-c1n[nH]c(=S)n1Cc1ccccc1`, with -17% (inactive).
Then `COc1ccc(C(=O)c2oc3ccccc3c2N)cc1`, with -12% (inactive); and `COc1ccc2nc(/N=C/c3c(C)[nH]n(-c4ccc(C)cc4C)c3=O)sc2c1`, with 88% (active).
Turning to `CCN(CC)CCOC(=O)C(c1ccccc1)c1ccccc1`, the activity increase over dofetilide control, less the hit threshold was -6% (inactive).
Then `COc1cccc(C(=O)Nc2cccc(-c3ccc(N4CCOCC4)nn3)c2)c1`, with -14% (inactive); and `Cc1ccc(NC(=S)NC(=O)c2ccc(Br)o2)c(C)c1`, with 0% (inactive).
Then `N#Cc1ccc(-c2ccc(OCC(=O)Nc3cccnc3)cc2)cc1`, with -10% (inactive); and `COc1ccc(-c2cnn(C3CCS(=O)(=O)C3)c2N)cc1` (configuration not stated), with -23% (inactive).
In the case of `N#Cc1cccc(N=c2ssnc2Cl)c1`, the activity increase over dofetilide control, less the hit threshold is -32% (inactive).
Then `Cc1nc2scc(C)n2c(=O)c1S(=O)(=O)Nc1ccc(N2CCOCC2)cc1`, with -7% (inactive); and `S=c1nc(-c2ccccc2)[nH]n1-c1ccccc1`, with 54% (active); and `CCCN(Cc1ccccc1)C(=S)NC(=O)c1ccccc1[N+](=O)[O-]`, with 52% (active).
Take `CC(=O)c1c(C)[nH]c(-c2ccccc2)nc1=S`: the activity increase over dofetilide control, less the hit threshold was -4% (inactive).
Then `Cc1cnc(C(=O)Nc2nccs2)cn1`, with -22% (inactive); and `Cc1ccc(NC(=O)C(=O)NNC(=O)c2ccccc2C)cc1Cl`, with 54% (active).
Then `O=C(Nc1nc(=O)c2ccccc2s1)c1ccc(Cl)cc1`, with 46% (active).
With `CCOc1ccc(S(=O)(=O)Nc2nc3ccccc3nc2-n2ccc(=NC(=O)c3cccs3)cc2)cc1`, the activity increase over dofetilide control, less the hit threshold is -6% (inactive).
Then `O=C(NN1C(=O)C2C(c3ccccc3)C=CC(c3ccccc3)C2C1=O)c1ccncc1` (configuration not stated), with -56% (inactive); and `S=C(N/N=C/c1ccccc1Cl)Nc1cccc(Cl)c1Cl`, with 23% (active); and `S=c1[nH]c(-c2ccccc2)cn1/N=C/c1cccc2ccccc12`, with 2% (active).
On to `CN(Cc1ccccc1)C(=S)NC(=O)c1cccs1`, for which the activity increase over dofetilide control, less the hit threshold was 10% (active).
For `C/C(=N\NC(=O)c1cc2ccccc2cc1O)c1ccc(C)o1`, the activity increase over dofetilide control, less the hit threshold was 50% (active).
With `CCC[C@H]1COCCS(=O)(=O)N1Cc1ccc(Br)cc1`, the activity increase over dofetilide control, less the hit threshold is -4% (inactive).
As to `CC1CCN(C(=S)NC(=O)c2cccc([N+](=O)[O-])c2)CC1`, the activity increase over dofetilide control, less the hit threshold was 15% (active).
Then `O=c1c(C(c2ccc(O)cc2)c2c(O)nc3n(c2=O)CCS3)c(O)nc2n1CCS2`, with 3% (active); and `COc1ccc(-c2cc(C(=O)N3CCCC3)no2)cc1`, with -4% (inactive).
